Results as given in PubChem BioAssay.
For some assays here: Potency and affinity values are given separately. Calls of active or inactive are those of the source.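 Rule for the calls, unless noted: active = primary screen hit whose calcium fluorescence ratio, in both repeats, exceeds the weak agonist control mean by 3 SD; inactive = the rest.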

What was measured:
[1] = system: TRPC4 beta (transient receptor potential cation channel C4), mouse; experiment: TRPC4 cation channel opening, retest – cell-based, Fluo4 calcium, HEK293 TRPC4beta/mu-opioid, duplicates, 10 µM, confirmation (AID 2426;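 active = fluorescence ratio normalized to control raised more than 50% in primary screen plus both repeat runs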;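 for activation: percent rise of integrated ratio over buffer wells lacking compound which define 0%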); settings: Fluo4 calcium fluorescence, at 10 µM; active compounds read high
[2] = system: transient receptor potential cation channel C4 beta (TRPC4), mouse; experiment: TRPC4 cation channel opening, second retest – cell-based, second round, Fluo4, HEK293 TRPC4beta/mu-opioid, 1 µM, confirmation (AID 2461;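 active = primary screen active and over 50% activation in each of two duplicate runs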); settings: Fluo4 calcium fluorescence, at 1 µM; active compounds read high
[3] = system: TRPC4 (transient receptor potential cation channel C4 beta), mouse; experiment: potentiation of DAMGO EC20 TRPC4 response – cell-based, second round, Fluo-4, HEK293 TRPC4beta/mu-opioid, 1 µM, confirmation (AID 2554;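 active = primary screen hit whose fluorescence ratio, in both repeats, exceeds the weak agonist control mean by 3 SD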); settings: DAMGO EC20, Fluo-4 calcium flux, at 1 µM; active compounds read high
[4] = system: TRPC4 beta (transient receptor potential cation channel C4), mouse; experiment: potentiation of DAMGO EC20 TRPC4 response – cell-based, Fluo-4, HEK293 TRPC4beta/mu-opioid, confirmation (AID 2555); settings: DAMGO EC20, Fluo-4 calcium flux, at 10 µM; active compounds read high
[5] = target: Short transient receptor potential channel 4 (Mus musculus) (UniProt Q9QUQ5); experiment: blockers of DAMGO-evoked TRPC4 calcium flux – cell-based, Fluo4, HEK293 TRPC4beta/mu-opioid, confirmation (AID 2636;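 active = calcium signal cut by more than 3 SD below the full-agonist control yet still positive, in both repeats and the earlier primary screen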); settings: at 10 µM; active compounds read high
Chain of Short transient receptor potential channel 4 (Mus musculus) (Q9QUQ5 whole entry, looked up): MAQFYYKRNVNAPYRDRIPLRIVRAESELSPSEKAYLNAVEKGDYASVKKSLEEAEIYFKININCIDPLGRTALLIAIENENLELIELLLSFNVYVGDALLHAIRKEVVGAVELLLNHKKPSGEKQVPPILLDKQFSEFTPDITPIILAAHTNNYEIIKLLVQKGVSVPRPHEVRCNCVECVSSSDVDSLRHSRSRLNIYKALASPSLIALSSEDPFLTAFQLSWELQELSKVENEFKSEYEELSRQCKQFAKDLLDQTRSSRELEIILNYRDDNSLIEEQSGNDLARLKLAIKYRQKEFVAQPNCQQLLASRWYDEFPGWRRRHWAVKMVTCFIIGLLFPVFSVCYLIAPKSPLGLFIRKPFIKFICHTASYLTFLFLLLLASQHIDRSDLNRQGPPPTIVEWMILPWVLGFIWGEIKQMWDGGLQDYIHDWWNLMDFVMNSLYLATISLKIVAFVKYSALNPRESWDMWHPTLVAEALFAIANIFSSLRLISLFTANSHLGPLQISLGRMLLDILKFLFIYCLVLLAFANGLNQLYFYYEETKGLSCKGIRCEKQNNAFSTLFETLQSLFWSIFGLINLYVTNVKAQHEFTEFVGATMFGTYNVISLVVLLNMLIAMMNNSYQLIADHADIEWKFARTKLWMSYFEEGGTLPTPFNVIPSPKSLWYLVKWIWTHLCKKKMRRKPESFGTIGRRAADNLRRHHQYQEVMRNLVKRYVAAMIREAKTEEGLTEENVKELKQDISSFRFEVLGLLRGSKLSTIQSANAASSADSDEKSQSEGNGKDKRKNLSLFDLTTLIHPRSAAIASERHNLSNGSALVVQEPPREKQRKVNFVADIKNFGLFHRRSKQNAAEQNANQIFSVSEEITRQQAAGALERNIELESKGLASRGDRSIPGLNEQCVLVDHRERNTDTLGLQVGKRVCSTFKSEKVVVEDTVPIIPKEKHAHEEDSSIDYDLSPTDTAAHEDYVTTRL

[6] = target: Short transient receptor potential channel 4 (Mus musculus) (UniProt Q9QUQ5); experiment: blockers of DAMGO-evoked TRPC4 calcium flux – cell-based, second round, Fluo4, HEK293 TRPC4beta/mu-opioid, 1 µM, confirmation (AID 2637;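 active = calcium signal ratio cut to more than 3 SD under the fully stimulated control mean yet still positive, in both repeats and the primary screen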;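 for inhibition: percent of integrated ratio relative to wells lacking test compound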); settings: at 1 µM; active compounds read high
[7] = target: Short transient receptor potential channel 4 (Mus musculus) (UniProt Q9QUQ5); experiment: calcium entry via TRPC4 opening agents – cell-based, HEK293 TRPC4/mu-opioid, Fluo-4 calcium, dose response (AID 434937;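 active = primary screen activator hit with a dose response curve and TRPC4 channel activation at any tested dose; inactive = no activation, no dose response, or not a primary hit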)
[8] = target: Short transient receptor potential channel 4 (Mus musculus) (UniProt Q9QUQ5); experiment: potentiation of DAMGO-evoked TRPC4 calcium signal – cell-based, HEK293 TRPC4/mu-opioid, Fluo-4 calcium, EC20 DAMGO, dose response (AID 434941;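 active = earlier screen potentiator hit that boosts the TRPC4 ion channel at some dose, with a dose response; inactive = no potentiation, no dose response, or not a prior hit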;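 note: calcium entry triggered by an EC20 dose of DAMGO at the co-expressed mu-opioid receptor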)
[9] = target: Short transient receptor potential channel 6 (Mus musculus) (UniProt Q61143); experiment: TRPC6 blockade by TRPC4 inhibitor hits – cell-based, HEK293, membrane potential dye, duplicate, selectivity assay for TRPC4 inhibitor project, confirmation (AID 434948;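 active = active in primary screen and both duplicates, each dropping signal beyond three positive-control SD with fluorescence still positive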); settings: HEK293 TRPC6, membrane potential dye fluorescence, at 10 µM, stimulated with maximal-effect acetylcholine; active compounds read high
Chain of Short transient receptor potential channel 6 (Mus musculus) (Q61143 whole entry, looked up): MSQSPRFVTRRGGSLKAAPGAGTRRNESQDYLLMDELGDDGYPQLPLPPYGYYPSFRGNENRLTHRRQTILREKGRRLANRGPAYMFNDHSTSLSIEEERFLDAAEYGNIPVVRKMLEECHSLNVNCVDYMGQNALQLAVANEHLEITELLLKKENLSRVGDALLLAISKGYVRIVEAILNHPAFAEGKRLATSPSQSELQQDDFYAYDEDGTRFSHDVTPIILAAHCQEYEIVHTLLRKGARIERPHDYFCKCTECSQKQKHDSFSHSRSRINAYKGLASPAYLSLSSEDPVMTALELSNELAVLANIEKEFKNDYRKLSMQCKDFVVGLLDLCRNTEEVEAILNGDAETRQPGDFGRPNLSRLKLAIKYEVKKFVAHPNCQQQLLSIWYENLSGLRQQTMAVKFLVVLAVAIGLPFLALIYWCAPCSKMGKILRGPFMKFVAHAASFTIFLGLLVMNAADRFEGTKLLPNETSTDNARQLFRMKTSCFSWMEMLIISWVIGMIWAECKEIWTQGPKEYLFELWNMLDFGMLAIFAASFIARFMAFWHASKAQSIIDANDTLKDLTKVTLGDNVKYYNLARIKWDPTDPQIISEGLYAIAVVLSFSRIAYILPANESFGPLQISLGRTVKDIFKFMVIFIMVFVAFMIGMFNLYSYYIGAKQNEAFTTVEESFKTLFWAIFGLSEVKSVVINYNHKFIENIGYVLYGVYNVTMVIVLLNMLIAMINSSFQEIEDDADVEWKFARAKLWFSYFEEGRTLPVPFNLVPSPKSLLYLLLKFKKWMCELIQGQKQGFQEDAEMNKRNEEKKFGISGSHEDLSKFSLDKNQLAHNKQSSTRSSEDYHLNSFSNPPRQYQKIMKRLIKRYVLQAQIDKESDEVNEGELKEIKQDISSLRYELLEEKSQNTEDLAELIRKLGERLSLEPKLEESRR

[10] = target: Short transient receptor potential channel 6 (Mus musculus) (UniProt Q61143); experiment: TRPC6 opening by TRPC4 activator hits – cell-based, HEK293, membrane potential dye, duplicate, selectivity assay for TRPC4 activator project, confirmation (AID 434950;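 active = membrane potential signal rise above negative control mean plus 3 SD in both duplicates, also active in the earlier TRPC4 screen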); settings: HEK293 TRPC6, membrane potential fluorescence, at 10 µM; activation: active compounds read high; outcome: activation
[11] = target: Short transient receptor potential channel 6 (Mus musculus) (UniProt Q61143); experiment: positive modulators of mouse TRPC6 channel – HEK293 cells, membrane potential dye, duplicate, selectivity assay for TRPC4 potentiator project, confirmation (AID 434952;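 active = compound raising the membrane signal above positive-control mean plus 3 SD in both repeats, and a primary screen hit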); settings: HEK293 TRPC6, membrane potential dye fluorescence, at 10 µM, maximal acetylcholine added after compound; active compounds read high
[12] = target: Short transient receptor potential channel 4 (Mus musculus) (UniProt Q9QUQ5); experiment: calcium flux activators in TRPC4/5HT1a cells, counter-screen for TRPC4 activator project, cell-based, second counter screen, HEK293 TRPC4/5HT1a, Fluo-4 (AID 434977;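 active = calcium signal rise above buffer-control mean plus 5 SD in both duplicates, and also a hit in the primary screen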;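 for activation: plate controls were assay buffer for no effect and maximal serotonin response for full effect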); settings: Fluo-4 calcium flux, at 10 µM; active compounds read high
[13] = serotonin-gated TRPC4 signal block – cell-based, second counter screen, HEK293 TRPC4/5HT1a, Fluo-4, counter-screen for TRPC4 inhibitor project, confirmation (AID 434978;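 active = primary screen active whose calcium signal fell more than 3 SD beyond the full-serotonin control mean in both duplicate plates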;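 for outcome: serotonin given first at submaximal then at maximal dose after compound preincubation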); settings: Fluo-4 calcium flux, at 10 µM, serotonin added to trigger calcium flux; active compounds read high
[14] = system: TRPC4 (mouse), co-expressed with 5HT1a in HEK293; experiment: enhancement of serotonin-evoked TRPC4 response – cell-based, second counter screen, HEK293 TRPC4/5HT1a, Fluo-4, counter-screen for TRPC4 potentiator project, confirmation (AID 434979;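 active = signal rise over 3 SD above mean of control wells given weak agonist, in both repeats and first screen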); settings: Fluo-4 calcium flux, at 10 µM, serotonin added at its EC20 dose; active compounds read high
[15] = nonspecific calcium rise without TRPC4 – cell-based, HEK293 mu-opioid receptor line, counter-screen for TRPC4 activator project, confirmation (AID 449723;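 active = hit in primary screen, with calcium signal over 5 SD above buffer well mean in both duplicates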;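 note: counter screen cells carry the mu-opioid receptor alone and lack TRPC4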); settings: HEK293 mu-opioid cells, Fluo-4 calcium fluorescence, at 10 µM; active compounds read high
[16] = nonspecific potentiation of DAMGO calcium response – cell-based, HEK293 mu-opioid receptor line, counter-screen for TRPC4 allosteric potentiator project, confirmation (AID 449724;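 active = calcium signal rise more than 3 SD above the low-dose agonist control mean, in both duplicate plates and the primary screen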); settings: HEK293 mu-opioid receptor cells, Fluo-4 calcium flux, at 10 µM, compound added before EC20 DAMGO stimulus; active compounds read high
[17] = target: Short transient receptor potential channel 4 (Mus musculus) (UniProt Q9QUQ5); experiment: block of DAMGO-driven TRPC4 calcium entry – cell-based, HEK293 TRPC4/mu-opioid, Fluo-4 calcium, dose response (AID 434942;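 active = primary screen inhibitor hit that blocks the TRPC4 channel at some tested dose, yielding a dose curve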)
[18] = nonspecific flux increase, KCNQ1-free cells – parental CHO cells, counter-screen for KCNQ1 potentiator project (AID 493006;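 active = duplicate-averaged activation above buffer control mean plus 5 SD of those controls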;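 for activation: fluorescence ratio of max minus min over baseline after K+ and Tl+ depolarization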); settings: parental CHO-K1 cells, FluxOR thallium flux, at 10 µM; active compounds read high
[19] = target: Potassium voltage-gated channel subfamily KQT member 1 (Homo sapiens) (UniProt P51787); experiment: enhancement of KCNQ1 channel thallium flux – FluxOR thallium flux, CHO cells, duplicates, confirmation (AID 493007;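 active = potentiation averaged over duplicate wells exceeding buffer-only control mean by more than 3 SD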;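 for outcome: cells depolarized by a potassium plus thallium sulfate stimulus after compound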;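 for potentiation: 0% = buffer-only wells and 100% = R-L3 activator control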); settings: KCNQ1 cell line, FluxOR thallium flux fluorescence, at 10 µM; active compounds read high, % of reference activator effect, buffer zero
Chain of Potassium voltage-gated channel subfamily KQT member 1 (Homo sapiens) (P51787 whole entry, looked up): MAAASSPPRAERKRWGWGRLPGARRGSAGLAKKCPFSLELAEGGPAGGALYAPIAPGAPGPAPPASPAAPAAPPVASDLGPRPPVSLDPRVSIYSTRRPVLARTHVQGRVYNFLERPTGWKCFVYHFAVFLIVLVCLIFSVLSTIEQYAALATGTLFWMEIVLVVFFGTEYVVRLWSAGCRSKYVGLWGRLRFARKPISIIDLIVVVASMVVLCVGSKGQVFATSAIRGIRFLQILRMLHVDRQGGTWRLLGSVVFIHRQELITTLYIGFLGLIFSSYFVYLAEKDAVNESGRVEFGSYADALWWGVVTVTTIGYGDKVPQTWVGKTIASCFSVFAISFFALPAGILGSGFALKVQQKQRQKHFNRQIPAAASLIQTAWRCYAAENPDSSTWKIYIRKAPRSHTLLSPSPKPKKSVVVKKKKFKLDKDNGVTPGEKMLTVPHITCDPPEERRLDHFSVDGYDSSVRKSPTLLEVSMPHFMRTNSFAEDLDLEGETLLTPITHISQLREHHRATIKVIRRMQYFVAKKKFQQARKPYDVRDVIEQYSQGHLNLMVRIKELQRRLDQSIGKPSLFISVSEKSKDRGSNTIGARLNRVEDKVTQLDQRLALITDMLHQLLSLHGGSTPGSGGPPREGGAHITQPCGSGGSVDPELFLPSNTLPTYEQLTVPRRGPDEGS

[20] = target: Potassium voltage-gated channel subfamily KQT member 2 (Rattus norvegicus) (UniProt O88943); experiment: KCNQ2 thallium flux enhancement – KCNQ2-CHO-K1 cells, selectivity assay for KCNQ1 potentiator project (AID 493009;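 active = mean duplicate potentiation above the buffer control mean plus 5 SD of buffer wells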;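 note: assay conditions were tuned for KCNQ1 rather than KCNQ2 modulators; signal is max minus min fluorescence divided by baseline after thallium stimulus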); settings: FluxOR thallium flux fluorescence, at 10 µM; active compounds read high, scaled: buffer 0, activator control 100
Chain of Potassium voltage-gated channel subfamily KQT member 2 (Rattus norvegicus) (O88943 whole entry, looked up): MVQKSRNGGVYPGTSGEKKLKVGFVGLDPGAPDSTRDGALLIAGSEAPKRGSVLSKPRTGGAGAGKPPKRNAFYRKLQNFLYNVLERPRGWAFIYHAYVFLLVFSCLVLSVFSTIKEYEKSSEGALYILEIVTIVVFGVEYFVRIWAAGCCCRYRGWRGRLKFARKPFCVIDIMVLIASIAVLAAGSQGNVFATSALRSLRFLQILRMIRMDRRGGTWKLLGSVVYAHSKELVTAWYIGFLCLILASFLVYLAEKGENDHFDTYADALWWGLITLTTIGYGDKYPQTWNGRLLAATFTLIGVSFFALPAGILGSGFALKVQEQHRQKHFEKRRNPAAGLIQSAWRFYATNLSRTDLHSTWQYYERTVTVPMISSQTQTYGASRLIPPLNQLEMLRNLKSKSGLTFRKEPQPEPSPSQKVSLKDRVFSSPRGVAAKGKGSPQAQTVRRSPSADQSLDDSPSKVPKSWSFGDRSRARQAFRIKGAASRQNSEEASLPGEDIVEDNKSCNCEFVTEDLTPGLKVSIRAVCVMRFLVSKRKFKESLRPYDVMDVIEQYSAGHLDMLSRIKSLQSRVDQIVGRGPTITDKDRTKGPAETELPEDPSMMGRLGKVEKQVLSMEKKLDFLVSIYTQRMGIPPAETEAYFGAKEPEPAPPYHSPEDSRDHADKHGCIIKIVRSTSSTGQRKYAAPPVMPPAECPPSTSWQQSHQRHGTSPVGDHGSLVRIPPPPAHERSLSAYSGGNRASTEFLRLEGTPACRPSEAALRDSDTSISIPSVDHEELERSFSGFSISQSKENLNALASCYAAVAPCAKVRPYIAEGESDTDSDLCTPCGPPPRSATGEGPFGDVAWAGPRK

Cc1ccc(C(=O)C2=C(O)C(=O)N(Cc3cccnc3)C2c2ccc(Cl)c(Cl)c2)o1 (stereo not drawn)
inactive: outcome [1] | outcome [2] | outcome [3] | outcome [4] | outcome [6] | outcome [7] | outcome [8] | outcome [9] | outcome [10] | outcome [11] | outcome [12] | outcome [14] | outcome [15] | outcome [16]
active: inhibition [5] 90% | inhibition [13] 32.8%

Cc1[nH]nc(-c2ccc(O)cc2O)c1-c1ccc(Cl)cc1
active: inhibition [5] 86% | inhibition [13] 23.5%
inactive: outcome [1] | outcome [2] | outcome [3] | outcome [4] | outcome [6] | outcome [7] | outcome [8] | outcome [9] | outcome [10] | outcome [11] | outcome [12] | outcome [14] | outcome [15] | outcome [16]

C1CCN(c2nc(N3CCCC3)nc(N3CCNCC3)n2)C1
active: potentiation [14] 18.4%
inactive: outcome [1] | outcome [2] | outcome [3] | outcome [4] | outcome [5] | outcome [6] | outcome [7] | outcome [17] | outcome [9] | outcome [10] | outcome [11] | outcome [12] | outcome [13] | outcome [15] | outcome [16]

CC1=NN(c2ccccc2)C(=O)/C1=C/c1c(O)n(-c2ccc(F)c(Cl)c2)[nH]c1=O
inactive: outcome [1] | outcome [2] | outcome [3] | outcome [4] | outcome [6] | outcome [7] | outcome [8] | outcome [9] | outcome [10] | outcome [11] | outcome [12] | outcome [14] | outcome [15] | outcome [16] | outcome [18] | outcome [19] | outcome [20]
active: inhibition [5] 97% | inhibition [13] 17.1%

O=C(O)c1ccc(Cl)cc1Nc1nc2cc(Cl)ccc2o1
inactive: outcome [1] | outcome [2] | outcome [3] | outcome [4] | outcome [6] | outcome [7] | outcome [8] | outcome [9] | outcome [10] | outcome [11] | outcome [12] | outcome [14] | outcome [15] | outcome [16] | outcome [18] | outcome [20]
active: inhibition [5] 98% | inhibition [13] 9.42% | potentiation [19] 24.5%

O=[N+]([O-])c1cc(C(F)(F)F)ccc1NC1CCN(Cc2ccccc2)C1 (stereo not drawn)
inactive: outcome [1] | outcome [2] | outcome [3] | outcome [4] | outcome [5] | outcome [6] | outcome [7] | outcome [17] | outcome [9] | outcome [10] | outcome [11] | outcome [12] | outcome [13] | outcome [15] | outcome [16]
active: potentiation [14] 23.9%

c1ccc(-c2nc(NCc3ccco3)c3ccccc3n2)cc1
active: inhibition [5] 87% | inhibition [13] 32.3%
inactive: outcome [1] | outcome [2] | outcome [3] | outcome [4] | outcome [6] | outcome [7] | outcome [8] | outcome [9] | outcome [10] | outcome [11] | outcome [12] | outcome [14] | outcome [15] | outcome [16] | outcome [18] | outcome [19] | outcome [20]

CCCc1nc2oc3c(NCCN(C)C)ncnc3c2c2c1CCCC2
active: inhibition [5] 86% | inhibition [6] 37% | inhibition [13] 13.5%
inactive: outcome [1] | outcome [2] | outcome [3] | outcome [4] | outcome [7] | outcome [8] | outcome [9] | outcome [10] | outcome [11] | outcome [12] | outcome [14] | outcome [15] | outcome [16] | outcome [18] | outcome [19] | outcome [20]

Cc1cccc(/C=N/NC(=O)c2cccc(Cl)c2)n1
inactive: outcome [1] | outcome [2] | outcome [3] | outcome [5] | outcome [6] | outcome [7] | outcome [17] | outcome [9] | outcome [10] | outcome [11] | outcome [12] | outcome [13] | outcome [15] | outcome [16]
active: potentiation [4] 79% | potentiation [14] 83.4%

Cc1ccc(OCC(=O)NNC(=S)NC(=O)c2ccc(Br)o2)c(C)c1
active: inhibition [5] 65% | activation [12] 18.1% | inhibition [13] 21.6% | activation [18] 198% | potentiation [19] 106% | potentiation [20] 328%
inactive: outcome [1] | outcome [2] | outcome [3] | outcome [4] | outcome [6] | outcome [7] | outcome [8] | outcome [9] | outcome [10] | outcome [11] | outcome [14] | outcome [15] | outcome [16]

Oc1c(Br)cc(Br)cc1C=Nc1ccc2[nH]ncc2c1
active: inhibition [5] 68% | inhibition [13] 30.1% | activation [18] 184% | potentiation [19] 41.5%
inactive: outcome [1] | outcome [2] | outcome [3] | outcome [4] | outcome [6] | outcome [7] | outcome [8] | outcome [9] | outcome [10] | outcome [11] | outcome [12] | outcome [14] | outcome [15] | outcome [16] | outcome [20]

C=CCSc1nc2c(c(=O)[nH]c(=O)n2C)n1C/C=C(/C)Cl
active: inhibition [5] 85% | inhibition [6] 57% | inhibition [13] 32.5%
inactive: outcome [1] | outcome [2] | outcome [3] | outcome [4] | outcome [7] | outcome [8] | outcome [9] | outcome [10] | outcome [11] | outcome [12] | outcome [14] | outcome [15] | outcome [16] | outcome [18] | outcome [19] | outcome [20]

O=Cc1cc(N=Nc2ccccc2Cl)ccc1O
inactive: outcome [1] | outcome [2] | outcome [3] | outcome [4] | outcome [6] | outcome [7] | outcome [8] | outcome [9] | outcome [10] | outcome [11] | outcome [12] | outcome [14] | outcome [15] | outcome [16]
active: inhibition [5] 91% | inhibition [13] 30.2% | activation [18] 237% | potentiation [19] 81% | potentiation [20] 248%

Cc1ccc(Cn2c(=N)c(C(=O)NC3CCCC3)cc3c(=O)n4ccccc4nc32)cc1
inactive: outcome [2] | outcome [4] | outcome [5] | outcome [6] | outcome [7] | outcome [17] | outcome [9] | outcome [10] | outcome [11] | outcome [12] | outcome [13] | outcome [15] | outcome [16]
active: activation [1] 206% | potentiation [3] 8% | potentiation [14] 41.6%
